Measurements published in PubChem BioAssay (NCI).
“And” between values parts separate entries of the source, which are not always exact repeats. Identical values can stand only once. The panel holds about 83,000 compounds, 20% with a hit somewhere; the sample as a whole holds those more often.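 Negative percent growth values reflect cell death: -40 means 40% of the cells present at the start died, and -100 means all died.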 The source made the active and inactive calls. Rule for the calls: active = growth percent below 10; inactive = the rest.

Columns and labels:
Assay in all cases: NCI-60 one-dose screen, 48 h (100 = growth as untreated, 0 = no growth, -100 = all killed)
[1] = test system: SK-MEL-2 melanoma
[2] = test system: EKVX NSCLC
[3] = test system: SN12C renal
[4] = test system: UO-31 renal
[5] = test system: TK-10 renal
[6] = test system: ACHN renal
[7] = test system: CAKI-1 renal
[8] = test system: A498 renal
[9] = test system: CCRF-CEM leukemia
[10] = test system: MOLT-4 leukemia
[11] = test system: SR leukemia
[12] = test system: RPMI-8226 leukemia
[13] = test system: OVCAR-8 ovarian
[14] = test system: OVCAR-5 ovarian
[15] = test system: OVCAR-4 ovarian
[16] = test system: SK-OV-3 ovarian
[17] = test system: IGROV1 ovarian
[18] = test system: OVCAR-3 ovarian
[19] = test system: HS 578T breast
[20] = test system: NCI/ADR-RES ovarian

Measured: growth

O=C1NC(=O)C2(CCc3ccccc32)N1 (configuration not stated)
inactive: [1]; 10 µM unless noted 129% and 51.4% | [2]; 10 µM unless noted 103% and 99.9% | [3]; 10 µM unless noted 104% and 95.1% | [4]; 10 µM unless noted 101% and 85.3% | [5]; 10 µM unless noted 105% and 99.5% | [6]; 10 µM unless noted 111% and 96.7% | [7]; 10 µM unless noted 98.4% and 89.7% | [8]; 10 µM unless noted 94.4% | [9]; 10 µM unless noted 118% and 94.2% | [10]; 10 µM unless noted 101% and 83.3% | [11]; 10 µM unless noted 111% and 95.6% | [12]; 10 µM unless noted 106% and 95.6% | [13]; 10 µM unless noted 110% and 102% | [14]; 10 µM unless noted 108% and 78.7% | [15]; 10 µM unless noted 103% and 108% | [16]; 10 µM unless noted 114% and 101% | [17]; 10 µM unless noted 119% and 106% | [18]; 10 µM unless noted 99.5% and 114% | [19]; 10 µM unless noted 121% | [20]; 10 µM unless noted 109% and 92.5%

CC1=C[C@H]2c3c(c(O)c(O)c4oc5cc(O)cc(O)c5c(=O)c34)[C@H](c3cc(O)c(O)c4oc5cc(O)cc(O)c5c(=O)c34)[C@H]2C(C)(C)C1
active: [1]; 10 µM unless noted -20% and -41.4% | [3]; 10 µM unless noted 9.13% and -8.98% | [4]; 10 µM unless noted -5.69% and -75.2% | [7]; 10 µM unless noted -20.5% and -2.78% | [8]; 10 µM unless noted -4.52% and -73.5% | [9]; 10 µM unless noted 6.01% and -9.45% | [10]; 10 µM unless noted 7.66% and -18.8% | [11]; 10 µM unless noted 1.73% and 3.96% | [12]; 10 µM unless noted 4.38% and -30.3% | [13]; 10 µM unless noted 4.35% and 4.94% | [16]; 10 µM unless noted -1.03% | [18]; 10 µM unless noted -5.67% and -43.9% | [19]; 10 µM unless noted 3.36% and -17.1%
inactive: [14]; 10 µM unless noted 11% and 12.4% | [20]; 10 µM unless noted 55.8% and 23.7%
14.1% (inactive) and -13.1% (active): [17]; 10 µM unless noted
20.7% (inactive) and 7.19% (active): [15]; 10 µM unless noted
30.1% (inactive) and -5.84% (active): [5]; 10 µM unless noted
21.4% (inactive) and -31.9% (active): [2]; 10 µM unless noted
18.1% (inactive) and -7.12% (active): [6]; 10 µM unless noted

CNC(=O)c1cc(Oc2ccc(CC(=O)Nc3cc(C(C)(C)C)nn3C)cc2)ccn1
active: [10]; 10 µM -64.3%
inactive: [1]; 1 µM 67.9% | [1]; 10 µM 55.6% | [1]; 30 µM 78.3% | [2]; 1 µM 73.5% | [2]; 10 µM 62% | [2]; 30 µM 49.2% | [3]; 1 µM 72.8% | [3]; 10 µM 78.6% | [3]; 30 µM 87.1% | [4]; 1 µM 77.1% | [4]; 10 µM 93.2% | [4]; 30 µM 113% | [5]; 1 µM 95.2% | [5]; 10 µM 80.4% | [5]; 30 µM 103% | [6]; 1 µM 67.7% | [6]; 10 µM 67.8% | [6]; 30 µM 73.4% | [7]; 1 µM 57.9% | [7]; 10 µM 61.3% | [7]; 30 µM 76.5% | [8]; 1 µM 69.3% | [8]; 10 µM 31.2% | [8]; 30 µM 54.8% | [9]; 1 µM 73.3% | [9]; 10 µM 66.1% | [9]; 30 µM 62.9% | [10]; 1 µM 78% | [10]; 30 µM 65.6% | [11]; 1 µM 82.7% | [11]; 30 µM 48.9% | [12]; 1 µM 46.2% | [12]; 10 µM 62.6% | [13]; 1 µM 72.5% | [13]; 10 µM 71.8% | [13]; 30 µM 70.6% | [14]; 1 µM 104% | [14]; 10 µM 116% | [14]; 30 µM 98.9% | [15]; 1 µM 58.7% | [15]; 10 µM 44.7% | [15]; 30 µM 83.4% | [16]; 10 µM 71.8% | [16]; 30 µM 94.4% | [17]; 1 µM 75.1% | [17]; 10 µM 85.6% | [17]; 30 µM 90.5% | [18]; 1 µM 81.9% | [18]; 10 µM 69.6% | [18]; 30 µM 109% | [20]; 1 µM 85.3% | [20]; 10 µM 76% | [20]; 30 µM 53.7%

O=C(c1ccc(Cl)cc1)C(NCCO)c1ccc(Cl)cc1 (configuration not stated)
inactive: [1]; 10 µM unless noted 102% | [2]; 10 µM unless noted 103% | [3]; 10 µM unless noted 99.6% and 100% | [4]; 10 µM unless noted 80.6% and 83.8% | [5]; 10 µM unless noted 105% and 98.6% | [6]; 10 µM unless noted 120% and 102% | [7]; 10 µM unless noted 102% | [8]; 10 µM unless noted 92.7% and 110% | [9]; 10 µM unless noted 99.7% and 129% | [10]; 10 µM unless noted 86.6% and 96.6% | [11]; 10 µM unless noted 92.8% and 88.1% | [12]; 10 µM unless noted 79.3% and 113% | [13]; 10 µM unless noted 99.2% and 99.8% | [14]; 10 µM unless noted 108% and 99.5% | [15]; 10 µM unless noted 103% | [16]; 10 µM unless noted 107% and 98.2% | [17]; 10 µM unless noted 88.5% and 91.7% | [18]; 10 µM unless noted 104% and 101% | [19]; 10 µM unless noted 101% and 117% | [20]; 10 µM unless noted 98.1% and 98%

O=C(/C=C/c1ccccn1)c1ccccc1O
inactive: [1]; 10 µM unless noted 104% and 100% | [2]; 10 µM unless noted 76% and 88.1% | [3]; 10 µM unless noted 63.7% and 88.1% | [5]; 10 µM unless noted 84.4% and 55.3% | [6]; 10 µM unless noted 65.3% and 74.2% | [7]; 10 µM unless noted 34.8% and 40% | [8]; 10 µM unless noted 110% | [9]; 10 µM unless noted 13.3% | [10]; 10 µM unless noted 41.5% | [13]; 10 µM unless noted 54.4% and 84.8% | [14]; 10 µM unless noted 77.1% and 92.3% | [15]; 10 µM unless noted 101% and 88.2% | [16]; 10 µM unless noted 111% and 113% | [17]; 10 µM unless noted 38.1% and 66.6% | [18]; 10 µM unless noted 84.4% and 44.9% | [19]; 10 µM unless noted 87.2% | [20]; 10 µM unless noted 73.9% and 93.4%
active: [11]; 10 µM unless noted 4.76% | [12]; 10 µM unless noted 2.44% and -0.787%
-17.5% (active) and 74.7% (inactive): [4]; 10 µM unless noted

CC1CCCC(=O)O1 (configuration not stated)
inactive: [1]; 10 µM unless noted 103% and 107% | [2]; 10 µM unless noted 102% | [3]; 10 µM unless noted 111% | [4]; 10 µM unless noted 92.8% and 76.7% | [5]; 10 µM unless noted 103% and 108% | [6]; 10 µM unless noted 99.2% and 100% | [7]; 10 µM unless noted 95.7% and 102% | [8]; 10 µM unless noted 110% and 97.8% | [9]; 10 µM unless noted 111% | [10]; 10 µM unless noted 99.5% and 106% | [11]; 10 µM unless noted 104% | [12]; 10 µM unless noted 96.7% and 94.7% | [13]; 10 µM unless noted 110% and 95.2% | [14]; 10 µM unless noted 101% | [15]; 10 µM unless noted 96% and 104% | [16]; 10 µM unless noted 98% and 110% | [17]; 10 µM unless noted 96% and 99.9% | [18]; 10 µM unless noted 103% and 115% | [19]; 10 µM unless noted 110% and 105% | [20]; 10 µM unless noted 103% and 99.8%

O=C(O)c1sccc1O
inactive: [1]; 10 µM 87.2% | [2]; 10 µM 81.3% | [2]; 100 µM 33.5% | [3]; 10 µM 76.3% | [3]; 100 µM 35.7% | [4]; 10 µM 48.1% | [4]; 100 µM 26.7% | [5]; 10 µM 133% | [5]; 100 µM 68.8% | [6]; 10 µM unless noted 70.7% | [8]; 10 µM 89.1% | [8]; 100 µM 46.2% | [9]; 10 µM 47.7% | [9]; 100 µM 15.1% | [10]; 10 µM 46.1% | [10]; 100 µM 17.4% | [12]; 10 µM 71.4% | [12]; 100 µM 16% | [13]; 10 µM 82.4% | [13]; 100 µM 37.8% | [14]; 10 µM 102% | [14]; 100 µM 38% | [15]; 10 µM 76.5% | [15]; 100 µM 29.9% | [17]; 10 µM 74.7% | [17]; 100 µM 36% | [18]; 10 µM 75.1% | [18]; 100 µM 11.1% | [19]; 10 µM 65.6% | [19]; 100 µM 19.5% | [20]; 10 µM 81.5% | [20]; 100 µM 36%
active: [1]; 100 µM 8.51%

O=C1CCN(Cc2ccccc2)C(=S)N1
inactive: [1]; 10 µM unless noted 107% and 103% | [2]; 10 µM unless noted 111% and 118% | [3]; 10 µM unless noted 104% and 95.6% | [4]; 10 µM unless noted 87.5% and 83.7% | [5]; 10 µM unless noted 106% and 89.6% | [6]; 10 µM unless noted 104% and 97.3% | [7]; 10 µM unless noted 101% and 96.1% | [8]; 10 µM unless noted 94.6% | [9]; 10 µM unless noted 86.3% and 98.4% | [10]; 10 µM unless noted 78.2% and 98.5% | [11]; 10 µM unless noted 65.4% and 101% | [12]; 10 µM unless noted 94.5% and 102% | [13]; 10 µM unless noted 106% and 107% | [14]; 10 µM unless noted 106% and 101% | [15]; 10 µM unless noted 100% | [16]; 10 µM unless noted 101% | [17]; 10 µM unless noted 92.4% and 91.5% | [18]; 10 µM unless noted 123% and 103% | [19]; 10 µM unless noted 114% and 81.7% | [20]; 10 µM unless noted 106% and 103%
